High-throughput results as filed in PubChem.
An excerpt weighted towards active compounds, which were near 1.3% of everything screened.
TRPML1 blocker: blocks the human TRPML1 channel; Q9GZU1; TRPML1-inducible cells, Ca2+ dye fluorescence, FDSS; hits give low values; inhibition of EC80 agonist-evoked calcium signal; activity change, negative = inhibition, % (no concentration beside the values); actives 0.02% (n = 390,000); AID 624415; in the data active = activity change below about -50%; inconclusive = between about -30% and that limit;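 note: stimulus is agonist 54-4 at its EC80 concentration; % is set by controls: 0 for no effect and ±100 for the full control effect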
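Tet-induced TRPML1-DL cells loaded with Ca8 no-wash calcium dye were read kinetically on FDSS. Compound addition was followed by EC80 agonist 54-4 (4 uM final); inhibition was read over 110 s.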
Glioma ERSR ind: ER stress response induction in glioma | U87-MG GRP78 promoter luciferase reporter, 16 h | Potency, µM, for inactives: at the highest dose activation, most hits filed as activators | actives 0.02% (n = 420,000) | AID 602332; note: potency is the fitted concentration of half-maximal effect; series mostly up to about 76 µM; % of control where 0% means no effect; nearly all actives have a fitted effect of over 35% in size
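Stably transfected U87-MG human glioma cells carrying a GRP78-based luminescent sensor were seeded at 1000 cells/well, pin-dosed with compounds and incubated 16 h. Luciferase reagent was then added, and end-point luminescence was read after 10 min at room temperature.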
12-LOX inh: ALOX12 (human) lipoxygenase inhibition | P18054 | purified 12hLO, xylenol orange hydroperoxide absorbance | Potency, µM (highest dose often 108 µM), for the others: at the highest dose activity change, negative = inhibition, most hits filed as inhibitors | actives 1.1% (n = 580,000); note: potency is the fitted concentration of half-maximal effect; % is set by controls: 0 for no effect and ±100 for the full control effect
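Purified human 12hLO at 150 nM in 25 mM Hepes, 0.01% Triton X-100, pH 7.0, preincubated 15 min at room temperature with compound. Reaction started with 40 uM arachidonic acid, 30 min at room temperature. Hydroperoxide measured by Fe-xylenol orange, 573/405 nm absorbance ratio.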
Vif-APOBEC3F blk: Vif-A3F binding inhibition. Potency, µM (series often up to 46.1 µM), for inactives: top-dose activity, negative = active. actives 0.2% (n = 390,000). AID 602313. HeLa A3F-eYFP + Vif (tagged APOBEC3F with the HIV-1 protein that degrades it), YFP fluorescence increase; note: potency is the fitted concentration of half-maximal effect; % of control where 0% means no effect; nearly all actives have a fitted effect of over 65% in size
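HeLa cells stably expressing Vif plus C-terminally eYFP-tagged A3F were seeded, incubated overnight at 37 deg C, dosed with compound, incubated overnight again at 37 deg C. Yellow fluorescence (Ex 488/Em 500-530) reported blocked Vif-mediated A3F-eYFP degradation.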
Vif-A3G inh: Vif-A3G binding inhibition. actives 0.076% (n = 410,000). Q9HC16. HeLa A3G-eYFP + Vif (tagged APOBEC3G with the HIV-1 protein that degrades it), YFP fluorescence, overnight. Potency, µM (highest dose often 46.1 µM), for inactives: top-dose activity, negative = active, actives largely listed as inhibitors. AID 602310; note: potency is the fitted concentration of half-maximal effect; % is set by controls: 0 for no effect and ±100 for the full control effect; nearly all actives have a fitted effect of over 60% in size
Target sequence (Q9HC16 whole entry, looked up): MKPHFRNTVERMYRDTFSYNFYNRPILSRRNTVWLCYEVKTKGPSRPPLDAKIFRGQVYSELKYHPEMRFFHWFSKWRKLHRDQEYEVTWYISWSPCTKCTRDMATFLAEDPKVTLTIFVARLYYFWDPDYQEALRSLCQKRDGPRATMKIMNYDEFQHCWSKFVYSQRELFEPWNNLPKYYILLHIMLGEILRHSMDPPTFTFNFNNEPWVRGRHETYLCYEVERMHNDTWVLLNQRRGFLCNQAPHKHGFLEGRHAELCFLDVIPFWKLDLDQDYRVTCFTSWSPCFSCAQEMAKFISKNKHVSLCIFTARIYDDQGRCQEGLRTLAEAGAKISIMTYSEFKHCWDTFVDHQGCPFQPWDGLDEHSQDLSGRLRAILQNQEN
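Read-out is eYFP fluorescence (Ex 488/Em 500-530) from Vif-expressing HeLa A3G-eYFP cells; more signal means A3G escaped Vif-mediated degradation. Cells plated overnight, compound pinned in, incubated overnight at 37 deg C.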
TRPML1 agonist: activates the human TRPML1 channel; AID 624414; TRPML1-expressing cells, Ca2+ dye fluorescence, FDSS; activation, % (test concentration not listed); actives 0.12% (n = 410,000); Q9GZU1; in the data active = activation above about 50%; inconclusive = mostly about 30% to 49%; note: 0% is about no effect
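Tet-induced TRPML1-DL cells, 1,500 per well, cultured overnight, were loaded with a no-wash Ca2+ dye for 45–90 min. Calcium fluorescence was recorded on the FDSS for 110 s after compound addition, before the EC80 agonist (4 uM 54-4) was added.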
* hit, by the source's call; ? = inconclusive; . = no result shown; [ ] = remark or other dose. Unless noted, calls come from the whole dose curve; as a rule, active = well fitted curve in the direction sought with a large enough effect; inconclusive = small, poorly fitted or top-dose-only effect, or another doubt; inactive = no such curve, though single readings can be large; an effect the other way counts as inactive or inconclusive.

SMILES	TRPML1 blocker	Glioma ERSR ind	12-LOX inh	Vif-APOBEC3F blk	Vif-A3G inh	TRPML1 agonist
O=C(O)C(c1c[nH]c2cc(F)ccc12)N1CCN(Cc2ccccc2)CC1 (stereo not drawn)	.	.	-36.9%	.	.	.
CCCOc1ccc(/C=c2\sc3nc(-c4ccco4)nn3c2=O)cc1OCC	-0.9	-2.6%	?	?	-0.5%	0.5
Cn1c(=O)c2[nH]c(SCCN3CCOCC3)nc2n(C)c1=S	-12.2	-1.0%	31.6µM*	1.0%	3.6%	1.8
O=C(c1ccccc1)c1ccc(OCC(O)CNCc2ccc(Cl)cc2)cc1 (stereo not drawn)	-12.3	-7.4%	7.08µM*	-9.6%	-9.9%	0.9
CCN(CC)C(=S)Sc1ccc([N+](=O)[O-])cc1	.	.	5.62µM*	.	.	.
COc1cccc2cc(C(=O)NCc3ccccc3)c(=O)oc12	.	.	-23.7%	.	.	.
CCOC(=O)/C=C(\C)Sc1cc(O)c2ccccc2c1O	53.7	-13.3%	?	22.4µM*	?	0.9
Cn1c(=O)c2c(nc(NC3CCCCC3)n2Cc2ccccc2F)n(C)c1=O	.	.	7.9%	.	.	.
O=C(CC[C@@H]1CNC(=O)[C@@H]2C[C@H](NCc3ccc(F)cc3)CN12)NCc1ccccc1	.	.	84.6%[176 µM]	.	.	.
COc1cccc(NC(=O)NCCCSC2CCCCC2)c1	45.1	2.5%	-6.9%	-4.4%	-0.7%	0.2
Cc1ccccc1NC(=O)C1=Cc2sc3c(c2CS1)CCCC3	.	.	20µM*	.	.	.
Cc1cccc(NC(=S)NC(=O)C(c2ccccc2)c2ccccc2)n1	3.9	-8.7%	11.8%	-11.4%	-8.7%	0.3
Cc1cc(Cl)ccc1OCC(=O)NC(=S)Nc1ccccc1N1CCOCC1	23.1	-3.3%	-18.0%	-4.3%	-9.2%	0.0
c1ccc(CNc2c(-c3cccc(SC4CCCCC4)c3)nc3ccccn23)cc1	29.2	-4.0%	14.1µM*	0.1%	-10.0%	-0.2
Cc1ccc(-n2cccc2/C=C2/C(=N)N3C(=NC2=O)SN=C3S(C)(=O)=O)cc1Cl	15.0	1.6%	14.1µM*	?	-2.1%	1.5
CC(C)C(NC(=O)c1ccc(C23CC4CC(CC(C4)C2)C3)cc1)C(=O)O (stereo not drawn)	.	.	-26.2%	.	.	.
CCc1cccc(C)c1NC(=O)c1ccc(S(=O)(=O)N(C)c2ccccc2OC)cc1	.	.	-1.2%	.	.	.
COc1ccc(/C=C2\SC(=S)N(C(Cc3ccccc3)C(=O)O)C2=O)cc1 (stereo not drawn)	-10.8	1.1%	17.8µM*	-3.1%	3.8%	-0.3
CC1(C)CSC(=NCc2ccccc2)N1C(=O)c1cccc([N+](=O)[O-])c1	-6.4	11.5%	-23.1%	4.9%	-5.6%	94.5*
CC(C)C(NC(=O)COc1ccc2ccccc2c1)C(=O)N/N=C/C=C/c1ccccc1 (stereo not drawn)	14.1	-0.4%	8.91µM*	-17.9%	-3.2%	-0.1
CC(C)NC(=O)c1ccc2c(c1)nc1n2CCN(CCc2ccccc2)C1	.	.	-5.8%	.	.	.
Cc1ccc(-n2ncc3c(NCCC4=CCCCC4)ncnc32)cc1	67.9	-2.6%	12.6µM*	-1.5%	3.2%	4.4
COc1ccc(C2NC(=S)NC3=C2CCc2cc(OC)ccc23)cc1 (stereo not drawn)	9.2	-1.7%	28.2µM*	-1.4%	-3.5%	1.0
COc1cc(NC(=O)N2CCN(c3ccc(=O)n(-c4ccc(F)cc4)n3)CC2)cc(OC)c1OC	.	.	-8.6%	.	.	.
CC(=O)c1cccc(NC(=O)C(c2ccccc2)n2cnc3c2c(=O)n(C)c(=O)n3C)c1 (stereo not drawn)	.	.	-27.4%	.	.	.
SMILES	TRPML1 blocker	Glioma ERSR ind	12-LOX inh	Vif-APOBEC3F blk	Vif-A3G inh	TRPML1 agonist
Cc1nn(-c2ccc(N3CCOCC3)nn2)c(C)c1CCC(=O)NCc1cccs1	.	.	-3.1%	.	.	.
Cc1nnc(N2C(=O)C(O)=C(C(=O)c3ccco3)C2c2ccc(C(C)(C)C)cc2)s1 (stereo not drawn)	5.9	5.6%	7.94µM*	4.8%	-12.1%	3.1
Cc1cc(C(=O)NC(C)c2ccccc2Cl)c2cnn(C(C)C)c2n1 (stereo not drawn)	.	.	-11.5%	.	.	.
COc1cc(/C=C2\SC(=S)N(NC(=O)c3ccc(O)c(OC)c3)C2=O)ccc1O	-9.4	2.6%	?	10µM*	-18.6%	14.4
CCc1ccc(C(C)NC(=S)NCc2ccc(F)cc2)cc1 (stereo not drawn)	5.2	-4.3%	44.7µM*	-6.1%	1.4%	17.7
O=C1CCc2c(Cl)cc(Cl)c(O)c21	.	.	5.62µM*	.	.	.
CCC(C(=O)NCc1ccc(SC)cc1)n1nc(C)c2c(C)n(-c3ccccc3)nc2c1=O (stereo not drawn)	.	.	-6.2%	.	.	.
Cc1ccc(/C=N/Nc2ccc(S(=O)(=O)Nc3ccccc3C(=O)O)cc2[N+](=O)[O-])o1	.	.	14.1µM*	.	.	.
Cc1ccc(NC(=O)CSc2nc(O)cc(=O)n2-c2ccc(C)cc2)cc1	4.9	-0.9%	2.24µM*	6.7%	2.3%	0.0
CC(=O)c1c(C)oc2c(Br)cc(NS(=O)(=O)c3ccc(Br)cc3)cc12	-7.2	-4.1%	44.7µM*	-3.5%	0.1%	1.9
O=C(Sc1nnc(-c2ccccc2)o1)N1c2ccccc2Sc2ccccc21	?	-1.1%	10µM*	4.2%	-4.4%	3.0
Cc1cc(C(=O)CSc2nc3cc([N+](=O)[O-])ccc3o2)c(C)n1C	.	.	-6.6%	.	.	.
CCn1c(C(=O)N2CCCC(C(=O)N3CCN(c4ccccc4)CC3)C2)cc2sccc21 (stereo not drawn)	?	-2.5%	-20.5%	-12.4%	1.7%	60.6*
COc1ccc(CN2CCN(C(=O)c3cccc4ccccc34)CC2)cc1Br	0.3	-6.4%	0.562µM*	8.3%	2.5%	0.3
C/C(=N/Nc1ccccc1)c1ccc([N+](=O)[O-])cc1	.	.	1.58µM*	.	.	.
COc1ccc(C2=C(O)C(=O)N(Cc3ccc(C)cc3)C2c2ccc(F)cc2)cc1 (stereo not drawn)	.	.	17.8µM*	.	.	.
c1ccc(-c2cc(-c3ccc(N4CCOCC4)cc3)nc3ccccc23)cc1	11.2	-1.7%	-12.6%	4.8%	-2.1%	-0.4
CN1\C(=C/C=C/C=C/C=[N+](C)C)C(C)(C)c2ccccc21	4.6	-5.9%	2.2%	?	?	86.3*
CCOC(=O)C1=C(Cc2ccc(F)cc2)C(=O)c2ccccc2C1=O	19.8	?	?	25.1µM*	?	9.1
COc1cccc(C2OCC(C)(C)n3c(-c4ccccc4)c4c(=O)n(C)c(=O)n(C)c4c32)c1O (stereo not drawn)	.	.	11.2µM*	.	.	.
CCC1(N2CCN(S(=O)(=O)c3ccc4c(c3)CCCC4)CC2)CCN(C(=O)C(C)C)C1 (stereo not drawn)	.	.	22.4µM*	.	.	.
Cc1ccc(Cl)cc1N1CCN(C(=O)c2noc3c2CCc2sccc2-3)CC1	.	.	-11.7%	.	.	.
Cn1cc(/C=C2\SC(=O)N(c3ccccc3)C2=O)c2ccccc21	-8.0	-0.7%	-21.0%	7.94µM*	-18.9%	0.8
CCN(CC)C(=S)SCC(=O)c1ccc(Br)cc1	-3.5	-0.8%	?	1.6%	-1.8%	0.2
CC(C)C[C@@H]1N[C@H](C(=O)NC(C)C)Cc2cn(Cc3ccccn3)c3cccc1c23	.	.	108.5%[176 µM]	.	.	.
CCN(CC)c1ccc(C(=O)O)cc1	-15.3	-1.8%	-4.8%	4.5%	1.2%	0.3
COc1ccc(CCNc2ncnc3c2c(-c2ccccc2)cn3-c2cccc(Cl)c2)cc1OC	-3.2	-3.1%	-14.1%	0.6%	4.2%	73.9*
N#Cc1cccc(/C=C2\CSc3ccccc3C2=O)c1	.	.	39.8µM*	.	.	.
COc1ccc(Oc2c(C)oc3cc(OCC(=O)Nc4ccccc4F)ccc3c2=O)cc1	.	.	3.9%	.	.	.
